# Bioassay records deposited in PubChem by National Center for Advancing Translational Sciences (NCATS).
# Only some compounds are listed: those with a hit (about 7.1% of all), similar ones and a draw of the others.
# PINK1 expr mod: changes PINK1 expression | PINK1 immunofluorescence, high-content cytometry, 24 h | AID 624263 | Potency, µM (doses to about 76.6 µM), for the others: top-dose activation (PINK1 increase), actives largely listed as activators | 410,000 tested, 0.2% active; active = well fitted activation curve with a large enough effect; inconclusive = small, poorly fitted or top-dose-only effect; cell line not stated here; also: potency is read from the fitted curve at half-maximal effect; % of control where 0% means no effect; nearly all actives have a fitted effect of over 65% in size
#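 A stable cell line was treated with compounds at 5 concentrations for 24 hours, with CCCP as control. PINK1 levels and mitochondrial localization were measured by immunofluorescence with mitochondrial, cell and nuclear markers after fixation, read by laser-scanning cytometry.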
# ATXN viability: viability counter-screen for ATXN expression inhibitors. 400,000 tested, 0.49% active. S2 cells (HEK-293 line with an ATXN2-luciferase reporter) viability, CellTiter-Fluor protease fluorescence, 24 h. Potency, µM (series often up to 56.7 µM), actives largely listed as cytotoxic; also: potency is read from the fitted curve at half-maximal effect; nearly all actives have a fitted effect of over 40% in size
# IL-1B inflam inh: inhibitors of inflammasome signaling (IL-1 beta secretion); THP-1 LPS/ATP IL-1B secretion, AlphaLISA, 16 h; stronger effect = lower value; activity change, % at 57.5 µM; 360,000 tested, 4.7% active; in the data active = activity change below about -50%; inconclusive = mostly about -30% to -49%; also: % is scaled to controls: 0 for no effect and ±100 for the full control effect
#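 Secreted IL-1B measured by AlphaLISA bead assay after 16 h compound exposure of THP-1 cells; compounds (final up to 57.5 uM) added 1 h before LPS (250 ng/mL) and ATP (1.25 mM) stimulation; lower signal means less secretion.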
# MCF10A rerep: induces DNA re-replication in MCF 10a normal breast cells; MCF 10A DNA re-replication, Hoechst nuclear intensity, 48 h; Potency, µM (series often up to 46.1 µM), for inactives: at the top dose activity, positive = re-replication, most hits filed as activators; 350,000 tested, 2.9% active; also: potency is read from the fitted curve at half-maximal effect; % of control where 0% means no effect; nearly all actives have a fitted effect of over 50% in size
# SW480 rerep: inducers of DNA re-replication in SW480 colon cancer cells | Potency, µM (titrated, usually from 46.1 µM), for the others: at the top dose re-replication activation, actives largely listed as activators | AID 624297 | SW480 DNA re-replication, Hoechst DNA content imaging, 48 h | 340,000 tested, 1.8% active; also: potency is read from the fitted curve at half-maximal effect; % of control where 0% means no effect; nearly all actives have a fitted effect of over 55% in size
#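 Treated cells incubate 48 hr (37 C, 5% CO2), are stained 40 min with Hoechst, and nuclear fluorescence is enumerated; a rise in nuclei with high DNA signal marks re-replication.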
# ATXN2 expr inh: ATXN2 expression inhibition; HEK-293 ATXN2-luciferase reporter, luminescence, 24 h; Potency, µM (doses to about 57 µM), without a hit: at the highest dose activity change, negative = inhibition, hits mostly inhibitors; 360,000 tested, 0.72% active; AID 1745845; also: potency is read from the fitted curve at half-maximal effect; % is scaled to controls: 0 for no effect and ±100 for the full control effect; nearly all actives have a fitted effect of over 55% in size
#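 qHTS (up to 57 uM final) was run with 24 h compound exposure of reporter cells at 37 °C. Each well was multiplexed: SteadyGlo luminescence measured ATXN2-luciferase expression after a fluorogenic Gly-Phe-AFC viability readout (25 uM final).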
# The depositor's hits bear a star; i = inactive; ? = inconclusive; / = not tested or not shown; [ ] = another dose, or the depositor's remark. Unless noted, calls follow the shape of the dose curve; as a rule, active = well fitted curve in the direction sought with a large enough effect; inconclusive = small, poorly fitted or top-dose-only effect, or another doubt; inactive = no such curve, though single readings can be large; an effect the other way counts as inactive or inconclusive.
SMILES,PINK1 expr mod,ATXN viability,IL-1B inflam inh,MCF10A rerep,SW480 rerep,ATXN2 expr inh
CCN(CC)S(=O)(=O)c1ccc(OC)c(NC(=O)c2sc3ccccc3c2Cl)c1,1.3%,i,/,/,/,6.7%
O=C(NCc1ccc2c(c1)OCO2)c1cc2ccccc2o1,-3.8%,i,27.1,26.6%,?,8.3%
O=S(=O)(Nc1ccc(-c2nc3cccnc3s2)cc1)c1ccccc1F,5.8%,i,11.7,?,23.1µM*,29.4%
O=C(N/N=C/c1cccnc1)c1cc(-c2ccccc2OCc2ccccc2)n[nH]1,0.6%,i,-23.2,14.6µM*,?,-2.9%
Cc1ccc(O)c(C(=O)/C=C/c2ccc3c(c2)OCCCO3)c1,-1.4%,i,-104.6*,13µM*,?,2.2%
Cc1c2ccccc2nc2c(F)c(N(C)C)c(F)c(F)c12,-0.9%,/,16.8,?,19.0%,63.5%
Cc1cc(=O)[nH]c2nnc(SCc3cccc(C(F)(F)F)c3)n12,18.2%,/,/,/,/,/
COC(=O)c1ccc(C2C(C(=O)c3cc4ccccc4o3)=C(O)C(=O)N2c2cc(C)on2)cc1 (centres undefined),1.4%,i,16.2,23.1µM*,?,-18.4%
Fc1cccc(C[n+]2csc3ccccc32)c1,2.0%,?,-117.9*,-1.9%,-8.0%,2.9%
Cc1cccc(N2CCN(C(=O)C3CCN(S(=O)(=O)c4cccs4)CC3)CC2)c1C,0.4%,i,/,/,/,-19.9%
COc1ccc(CN2CCC3(CC2)c2ccccc2[C@@H](NC(=O)c2ccco2)[C@@H]3OC)c(O)c1,-0.7%,i,/,/,/,/
Cc1cc(C(C)(C)C)ccc1OCCn1ccnc1,-1.7%,i,28.9,?,0.4%,-6.4%
CC(C)(C)c1csc(NC(=O)CCc2ccccc2)n1,8.4%,i,-53.6*,?,?,-31.4%
Cc1[nH]c2ccccc2c1C(=O)/C=C/c1ccccc1Cl,4.1%,?,-105.2*,?,18.5%,80.9%
O=C(Nc1ccc2ccccc2c1)c1cccc2ccccc12,?,?,-0.7,15.1%,0.7%,11.1%
COc1cc(NC(=O)c2ccc(C(C)(C)C)cc2)c(OC)cc1NC(=O)CN1CCCCC1,9.7%,i,-23.5,?,26.4%,92.9%
Cc1ccc(NC(=O)CCc2nnc3n(CC(C)C)c(=O)c4ccccc4n23)cc1C,0.5%,/,/,/,/,/
Cc1ccc(-n2c(SCC(=O)N3CC(=O)Nc4ccccc43)nc3ccccc3c2=O)cc1,0.9%,i,-74.4*,16.0%,12.3%,-16.3%
COc1ccc(COc2cc(-c3cccc(OC)c3)nc3ccc(NC(=O)c4ccccc4)cc23)cc1,10.6%,?,47.8,4.61µM*,16.4µM*,-10.9%
C#CCOCCOCCOCCNc1nc(N2CCN(C(=O)CCCCCCCCCCNC(=O)Cn3cc(CCCCCN)nn3)CC2)nc(N2CCN(C(=O)CCCCCCCCCCNC(=O)[C@H](CO)n3cc(CCCCCN)nn3)CC2)n1,-0.9%,i,-70.8*,2.5%,-12.3%,-12.7%
O=C(/C=C/c1ccc(Cl)cc1)N1CCN(c2c(Cl)cccc2[N+](=O)[O-])CC1,0.0%,?,-75.7*,21.9%,11.4%,-13.0%
CC(C)CCNC(=O)CN1C(=O)c2cccnc2Oc2ccccc21,-0.2%,/,/,/,/,/
OCC1(Cc2ccccc2)CCN(Cc2ccc(C(F)(F)F)cc2)CC1,11.5%,i,-50.9*,?,3.0%,-37.8%
COc1ccc(CN(Cc2nc3ccccc3c(=O)[nH]2)C(=O)NC2CCCCC2)cc1,-1.2%,i,-58.0*,0.1%,8.3%,8.1%
Cc1ccc2c(CC(=O)N3CCN(c4cccc(Cl)c4)CC3)coc2c1,0.2%,i,/,/,/,-24.3%
SMILES,PINK1 expr mod,ATXN viability,IL-1B inflam inh,MCF10A rerep,SW480 rerep,ATXN2 expr inh
O=C(O)c1ccc(NC(=S)NC(NC(=O)c2ccco2)C(Cl)(Cl)Cl)cc1 (centres undefined),/,/,-10.8,-1.4%,-7.0%,/
COc1ccc(CNCc2ccc3ccccc3c2)c(OC)c1,18.7%,i,-68.1*,0.9%,-9.6%,/
CCc1ccc(C(C(=O)NC2CCCC2)N(C(=O)/C=C/C(=O)Nc2cc(C)on2)c2ccccc2C)cc1 (centres undefined),5.3%,?,-63.2*,14.6%,?,/
S=c1[nH]cnc2scc(-c3ccc(Br)cc3)c12,0.6%,i,-18.3,?,11.6µM*,?
CN(C)c1c2ccccc2nc2c(F)c(F)c(F)c(F)c12,13.1%,/,-95.8*,?,?,?
Oc1cccc2ccc(/C=C/c3cccs3)nc12,1.8%[38.3 µM],i,-10.7,?,11.2µM*,0.0%
COc1ccc2cc3cc(C(=O)Nc4ccccc4C)oc3nc2c1,2.3%,i,/,/,/,29.3%
CCc1ccc(CNC(=O)c2cnc3sc(N4CCCC4)nn3c2=O)cc1,0.3%,/,/,/,/,/
Cc1ccc(-c2nnc(SCCC(=O)Nc3ccccc3)n2C)cc1,0.8%,/,/,/,/,/
O=C(C1CCCCC1)N(Cc1cccnc1)c1nc2ccc(Cl)cc2s1,26.6%,/,/,/,/,/
C=C1C(=O)[C@]23C[C@H]1CCC2[C@@]1(C)C(C[C@@H]3O)[C@](C)(C(=O)OC)CC[C@@H]1OC(C)=O (some centres undefined),-0.3%,2.82µM*,-116.5*,/,/,2.51µM*
CCOC(=O)c1ccc(N=c2ssnc2Cl)cc1,5.5%,i,-89.4*,?,-12.0%,2.2%[11.3 µM]
COc1ccc2c(c1)OC[C@H]1[C@H]2N2C(=O)c3cc(C)ccc3NC(=O)[C@@]2(C)[C@H]1c1ccccc1,4.6%,i,?,?,10.3µM*,-1.1%
COc1ccc(C(=O)CSc2cc(C)nc3nc(C)nn23)cc1OC,/,i,-96.9*,-25.5%,-2.5%,29.6%
COc1ccc(Cl)cc1NC(=O)c1cnc(N2CCCCC2)c2ccccc12,0.1%,/,/,/,/,/
O=C(/C=C/c1cccc(O)c1)c1cccnc1,-0.9%,?,-5.7,20.6µM*,?,-32.5%
CN(C)c1ccc(-c2nc3cc(N)ccc3o2)cc1,0.1%,i,62.8,?,?,?
Cc1ccc(/C=C2/NC(=O)N(Cc3ccccc3)C2=O)o1,8.6%,i,-0.1,24.5%,?,14.0%
